LASV entry inh: Lassa virus entry inhibition | Lassa virus pseudotype entry inhibition, cell reporter | Potency, µM (doses to about 37.9 µM), usual class: inhibitors | hit rate 1.2% among 300,000; calls by dose curve; tested in HEK293 cells; also: nearly all actives have a fitted effect of over 50% in size
HCMV antiviral: inhibitors of human cytomegalovirus; HFF cells, HCMV-luciferase reporter, 72 h; stronger effect = lower value; activity change, negative = inhibition, % at 57.5 µM; hit rate 4.5% among 410,000; AID 1259415; in the data active = activity change below about -60%; inconclusive = no clear call, values can overlap the other calls; inactive = above about -39%
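Compounds were evaluated in HFFs infected with an HCMV luciferase reporter virus (MOI 1 PFU/cell). Luciferase in lysates collected 72 h post infection served as the replication measure.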
Marburg entry inh: blocks Marburg virus binding to or entry into cells; Potency, µM (series often up to 37.8 µM), usual class: inhibitors; hit rate 1.8% among 300,000; Marburg virus pseudotyped entry inhibition, cell reporter; calls by dose curve; tested in HEK293 cells
FMDV antiviral: foot and mouth disease virus antiviral activity; FMDV antiviral cell-based qHTS; AID 1159524; Potency, µM (doses to about 57.9 µM), hits mostly inhibitors; hit rate 1.2% among 410,000; calls by dose curve; tested in HEK293T cells; also: read-out not given here; nearly all actives have a fitted effect of over 45% in size
SARS PLP yeast: SARS-CoV PLP inhibition in yeast; Potency, µM (titrated, usually from 32.9 µM), usual class: activators; S. cerevisiae expressing SARS-CoV PLpro, growth rescue; hit rate 0.19% among 330,000; AID 485353; calls by dose curve; also: nearly all actives have a fitted effect of over 55% in size
HCV inh: HCV inhibition. Huh7.5.1 HCVcc-Cre infection, luciferase reporter, 44 h. Potency, µM (top dose mostly 41.8 µM), hits mostly inhibitors. AID 651820. hit rate 3.4% among 340,000; active = well fitted inhibition curve with a large enough effect; inconclusive = small, poorly fitted or top-dose-only effect, or another doubt; inactive = no such curve, though single readings can be large or run the other way
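Reporter virus HCVcc-Cre (~0.5 moi) infects cells exposed to compound; seeding density 1,000 cells/well with 4 h settling beforehand. Luminescence, 15 sec read, taken 44 h post-infection following a 15 min RT substrate incubation.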
A number is an active result. The list is not random: actives were taken first. Their share in the collection is about 8%.

`O=C(/C=C/c1cccs1)N1CCc2ccccc21` gave LASV entry inh inconclusive, HCMV antiviral inactive, Marburg entry inh 8.2µM, FMDV antiviral inactive, SARS PLP yeast inactive and HCV inh inactive.
`Cc1cc(Cn2nnc3ccccc32)c(O)c(C(C)(C)C)c1` gave HCMV antiviral inactive, FMDV antiviral inactive, SARS PLP yeast inactive and HCV inh 10µM.
CCOC(=O)c1c(C)nc2sc(C(N)=O)c(N)c2c1-c1ccccc1 was read as LASV entry inh inactive, HCMV antiviral -62, Marburg entry inh inactive, FMDV antiviral inactive, SARS PLP yeast inactive and HCV inh inactive.
Screening COc1ccc(NC(=O)c2cccc(N3C(=O)C4C5C=CC(C6CC56)C4C3=O)c2)cc1 (stereo not drawn) returned LASV entry inh inactive, HCMV antiviral inactive, Marburg entry inh inconclusive, FMDV antiviral 40µM and SARS PLP yeast inactive.
Screening O=C1CN(C(=O)c2ccc(S(=O)(=O)N3CCCC3)cc2)C(c2ccccc2)c2cc(Br)ccc2N1 (stereo not drawn) returned LASV entry inh inconclusive, HCMV antiviral inactive, Marburg entry inh inactive and FMDV antiviral inactive.
`O=S(=O)(c1cccs1)N1CCN(c2ccc(Cl)cc2)CC1` gave LASV entry inh inactive, HCMV antiviral inactive, Marburg entry inh inactive, FMDV antiviral inactive, SARS PLP yeast inactive and HCV inh inactive.
O=C(CCN1C(=O)c2ccccc2S1(=O)=O)Nc1cc(Cl)ccc1Cl was read as LASV entry inh inactive, HCMV antiviral inactive, Marburg entry inh inactive, FMDV antiviral inactive, SARS PLP yeast inactive and HCV inh inconclusive.
For Cc1cccc2nc(-c3ccccn3)c(Nc3ccccc3)n12 the results were LASV entry inh 11.2µM, HCMV antiviral -82.4, Marburg entry inh inconclusive and FMDV antiviral inconclusive.
`CCc1nnc(SCc2ccc(F)cc2Cl)c2cc3sc(C)cc3n12` gave LASV entry inh inactive, HCMV antiviral inactive and FMDV antiviral inactive.
Screening C=CCc1cccc(/C=N/NC(=O)c2ccccc2Br)c1O returned HCMV antiviral -99, FMDV antiviral inactive, SARS PLP yeast inactive and HCV inh 14µM.
For Cc1cc(C)cc(-c2nc(-c3ccncc3)no2)c1 the results were HCMV antiviral inactive, FMDV antiviral inactive, SARS PLP yeast inactive and HCV inh inactive.
Screening CC[C@H](C)[C@H](NC(=O)c1ccc(Cl)cc1)C(=O)OCC(=O)c1ccc2c(c1)NC(=O)CO2 returned LASV entry inh inconclusive, HCMV antiviral -86.7, Marburg entry inh inconclusive, FMDV antiviral inconclusive, SARS PLP yeast inactive and HCV inh inconclusive.
For Cc1c(NS(=O)(=O)c2ccc(C(C)(C)C)cc2)c(=O)n(-c2ccccc2)n1C the results were LASV entry inh inactive, HCMV antiviral inactive, Marburg entry inh inactive and FMDV antiviral inactive.
Screening O=C(CC1(O)C(=O)N(CCc2ccccc2)c2ccc(Br)cc21)c1ccc(F)cc1 (stereo not drawn) returned LASV entry inh inactive, HCMV antiviral inactive, Marburg entry inh inconclusive and FMDV antiviral inactive.
COc1ccc2c(c1OC)C(=O)OC2N1C(=O)CC[C@H]1C(=O)Nc1ccc(F)cc1F (stereo partly drawn) was read as HCMV antiviral inactive, FMDV antiviral inactive, SARS PLP yeast inactive and HCV inh 0.56µM.
CC(=O)N1CCCc2cc(S(=O)(=O)N3CCC(C(=O)NCCC(C)C)CC3)ccc21 was read as LASV entry inh inactive, HCMV antiviral inactive and FMDV antiviral inactive.
`Cc1cc(C)n(S(=O)(=O)c2ccccc2[N+](=O)[O-])n1` gave LASV entry inh inactive, HCMV antiviral -60, Marburg entry inh inactive, FMDV antiviral inactive, SARS PLP yeast inactive and HCV inh inactive.
Cc1cccc2nc(-c3ccccn3)c(Nc3ccc(F)cc3)n12 was read as LASV entry inh inconclusive, HCMV antiviral -97.2, Marburg entry inh inconclusive and FMDV antiviral inconclusive.
For COc1ccc(CCn2c(=N)c(C(=O)NCC3CCCO3)cc3c(=O)n4ccccc4nc32)cc1OC (stereo not drawn) the results were HCMV antiviral -110.1, FMDV antiviral inactive, SARS PLP yeast inactive and HCV inh inactive.
For Cc1nnc2n(-c3ccccc3)c(=O)c3c4c(sc3n12)C[C@H](C)CC4 the results were Marburg entry inh inactive.
For COc1ccc([N+](=O)[O-])cc1NC(=O)CSc1nc(C)c(C)c(C)n1 the results were LASV entry inh inactive, HCMV antiviral inactive, Marburg entry inh inactive, FMDV antiviral inactive, SARS PLP yeast inactive and HCV inh inactive.
`COc1ccc(Cl)cc1NC(=O)Cn1c(=O)n2nc(-c3ccccc3)nc2c2ccccc21` gave LASV entry inh inactive, HCMV antiviral inactive, Marburg entry inh inconclusive and FMDV antiviral inactive.
S=C(N/N=C/c1cccs1)NC1CC2CCC1C2 (stereo not drawn) was read as LASV entry inh inactive, HCMV antiviral inactive, Marburg entry inh inconclusive, FMDV antiviral inactive, SARS PLP yeast inactive and HCV inh inactive.
For CC(C)(C)OC(=O)NCCCC[C@H](NC(=O)c1nc[nH]c1C(=O)NCC(=O)OCc1ccccc1)C(=O)OC(C)(C)C the results were HCMV antiviral -89.4, FMDV antiviral inactive, SARS PLP yeast inactive and HCV inh inactive.
For C=CCN1CC(O)=C(c2ccccc2)C1=N the results were LASV entry inh inactive, HCMV antiviral -68.6, Marburg entry inh inactive, SARS PLP yeast inactive and HCV inh inactive.
`S=C(NCCCN1CCOCC1)N1CCN(c2nc(-c3ccccc3)cs2)CC1` gave LASV entry inh inconclusive, HCMV antiviral inconclusive, Marburg entry inh inconclusive, FMDV antiviral inconclusive, SARS PLP yeast inactive and HCV inh inconclusive.
For CC(=O)c1cccc(Nc2c3c(nc4nc(-c5cccs5)nn24)CCCC3)c1 the results were LASV entry inh inactive, HCMV antiviral inactive and FMDV antiviral inactive.
For COc1ccccc1CNC(=O)Cn1ncc2c3ccccc3n(Cc3ccccc3C)c2c1=O the results were LASV entry inh inactive, HCMV antiviral inactive, Marburg entry inh inactive and FMDV antiviral inactive.
`CCN(CC)C(=O)Cn1c(=O)n(-c2ccc(Cl)cc2)c(=O)c2c3c(sc21)CCC3` gave LASV entry inh inactive, HCMV antiviral inactive, Marburg entry inh inactive and FMDV antiviral inactive.
For COc1ccc2c(c1)c1c(c(=O)n(-c3ccccc3C)c(=O)n1CC(=O)Nc1c(C)cccc1C)n2C the results were LASV entry inh inactive, HCMV antiviral inactive and FMDV antiviral inactive.
